Source: PubChem
TGFb inhibitor – qHTS for Inhibitors of TGF-b | HepG2 CAGA-GFP TGF-b/SMAD3 reporter, GFP fluorescence, 18 h; TGF-beta stimulated, 500 pg/mL final | Potency, µM (series often up to 46.1 µM), for inactives: at the highest dose activity, negative = inhibition, most hits filed as inhibitors | actives 1.2% (n = 410,000) | AID 588855, 2011; also: % is scaled to controls: 0 for no effect and ±100 for the full control effect; nearly all actives have a fitted effect of over 65% in size
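Read-out: total well GFP (ex488/em500-530) summed from mean per-cell fluorescence. Cells: HEPG2 CAGA-GFP, 1% FBS DMEM, 18 h at 37 degrees C with 500 pg/mL final TGF-beta. Unstimulated wells served as the full-inhibition control; stimulated DMSO wells = 0%.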
GLP-1R agonist – qHTS of GLP-1 Receptor Agonists | Glucagon-like peptide 1 receptor (Homo sapiens), P43220 | HEK293 GLP-1R CRE-luciferase, luminescence, 4-6 h; cells express a hypersensitive GLP-1R form | Potency, µM (doses to about 45.6 µM), inactives show top-dose activation, hits mostly activators | actives 0.007% (n = 380,000); also: % of control where 0% means no effect
Target sequence (P43220 whole entry, looked up): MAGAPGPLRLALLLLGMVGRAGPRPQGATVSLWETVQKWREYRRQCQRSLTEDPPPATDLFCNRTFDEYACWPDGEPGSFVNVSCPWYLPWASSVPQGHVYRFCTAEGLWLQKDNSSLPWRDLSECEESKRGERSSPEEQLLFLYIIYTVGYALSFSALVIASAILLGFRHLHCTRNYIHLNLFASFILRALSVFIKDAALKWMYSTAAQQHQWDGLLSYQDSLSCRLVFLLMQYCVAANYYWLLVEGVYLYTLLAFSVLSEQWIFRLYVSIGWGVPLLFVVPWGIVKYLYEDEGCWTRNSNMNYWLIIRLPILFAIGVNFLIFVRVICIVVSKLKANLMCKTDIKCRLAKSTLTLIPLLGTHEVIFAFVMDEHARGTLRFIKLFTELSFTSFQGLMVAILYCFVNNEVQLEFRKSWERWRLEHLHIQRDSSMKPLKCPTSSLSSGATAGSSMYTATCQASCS
HepG2 viability – qHTS for Inhibitors of TGF-b: Cytotox Counterscreen; HepG2 CAGA-GFP viability, ATP luminescence, 18 h; Potency, µM (titrated, usually from 46.1 µM), for the others: top-dose activity change, negative = cytotoxicity, hits mostly cytotoxic; actives 0.76% (n = 410,000)
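CellTiter-Glo luminescence gave cytotoxicity after 18 hours at 37 degrees C. The cells were HepG2 CAGA-GFP in 1% FBS DMEM, stimulated with 500 pg/mL TGF-beta after compound addition. %Activity was normalised to no-cell wells (complete cell-killing) and DMSO (no toxicity), and curves were fitted and classified.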
ATXN2 expr inh – Primary qHTS for Inhibitors of ATXN expression. HEK-293 ATXN2-luciferase reporter, luminescence, 24 h. actives 0.72% (n = 360,000). Potency, µM (titrated, usually from 57 µM), without a hit: top-dose activity change, negative = inhibition, most hits filed as inhibitors. AID 1745845, 2022; also: % is scaled to controls: 0 for no effect and ±100 for the full control effect; nearly all actives have a fitted effect of over 55% in size
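qHTS (up to 57 uM final) was run with 24 h compound exposure of reporter cells at 37 °C. Each well was multiplexed: SteadyGlo luminescence measured ATXN2-luciferase expression after a fluorogenic Gly-Phe-AFC viability readout (25 uM final).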
S2 tox – Viability Counterscreen for Primary qHTS for Inhibitors of ATXN expression. S2 cells (HEK-293 line with an ATXN2-luciferase reporter) viability, CellTiter-Fluor protease fluorescence, 24 h. Potency, µM (titrated, usually from 56.7 µM), actives largely listed as cytotoxic. actives 0.49% (n = 400,000). AID 651635, 2014; also: nearly all actives have a fitted effect of over 40% in size
GLP1R inv ag – qHTS of GLP-1 Receptor Inverse Agonists (Inhibition Mode) | actives 1.6% (n = 410,000) | Glucagon-like peptide 1 receptor (Homo sapiens), P43220 | Potency, µM (doses to about 38.3 µM), without a hit: at the highest dose activity change, negative = inhibition, usual class: inhibitors | HEK293 GLP-1R CRE-luciferase, luminescence, 24 h; GLP-1R form is constitutively active | AID 624417, 2012; also: % is scaled to controls: 0 for no effect and ±100 for the full control effect; nearly all actives have a fitted effect of over 55% in size
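qHTS in 1536-well format: reporter HEK293 cells expressing constitutive GLP-1R activity in DMEM + 10% Nu serum, 24 hr with compounds at 37 deg C, luminescence read after 12 min with detection reagent.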
An asterisk follows results filed as active; i = inactive; ? = inconclusive; nt = no result shown; [ ] = remark or other dose. In the library only some 3.7% were active in any assay of this set; here they are far more common. Calls follow the shape of the dose curve; as a rule, active = well fitted curve in the direction sought with a large enough effect; inconclusive = small, poorly fitted or top-dose-only effect, or another doubt; inactive = no such curve, though single readings can be large; an effect the other way counts as inactive or inconclusive. Potency is read from the fitted curve at half-maximal effect.

SMILES | TGFb inhibitor | GLP-1R agonist | HepG2 viability | ATXN2 expr inh | S2 tox | GLP1R inv ag
COc1ccc(NC(=S)NCC(c2ccco2)N2CCCC2)cc1 (stereo not given) | 6% | 9% | 2% | 13% | i | 1%
COc1ccccc1CNc1nc(NCc2ccccc2F)c2sccc2n1 | 13µM* | 3% | -121% | ? | ? | ?
COc1ccc2c(c1)c(CCNNC(=O)C(C)(C)C)c(C)n2C(=O)c1ccc(Cl)cc1 | ? | 5% | -36% | ? | ? | 10µM*
Cc1nc2nc(SCC(=O)NCc3ccccc3)nn2c(C)c1Cc1ccccc1Cl | -15% | 1% | 2% | -23% | i | -7%
CNC(=S)/N=C/NOCc1ccc(Cl)cc1Cl | 14µM* | 3% | -13% | -22%[11.3 µM] | ? | ?
CC(C)(O)[C@H]1CC[C@@](C)([C@H]2[C@@H](O)C[C@@]3(C)[C@@H]4C[C@H](O[C@@H]5O[C@H](CO)[C@@H](O)[C@H](O)[C@@H]5O)[C@H]5C(C)(C)[C@@H](O[C@@H]6OC[C@@H](O)[C@H](O)[C@@H]6O)CC[C@@]56C[C@@]46CC[C@]23C)O1 | nt | nt | nt | 10% | nt | nt
CCN(CC)c1ccc(N=Cc2c(C)[nH]c3ccccc23)cc1 | 11µM* | -4% | 2.8µM* | -1% | i | ?
c1ccc(-c2nc(NCCCn3ccnc3)c3ccccc3n2)cc1 | -9% | 21% | -14% | -32% | ? | -18%
CCCCC(=O)NC(c1cccc([N+](=O)[O-])c1)c1c(OC(C)=O)ccc2ccccc12 (stereo not given) | ? | -9% | -35% | ? | ? | ?
Cc1cc(=O)n(Cc2ccccc2)c(O)c1C#N | 11% | -9% | 17% | -6% | i | -9%
CCCn1c(=N)c(C(=O)NC2CCCCC2)cc2c(=O)n3cc(C)ccc3nc21 | 235% | 1% | -2% | 3% | ? | 9%
CCOCCCNC(=O)c1c(NC(=O)c2nc(SCC)ncc2Cl)sc2c1CCCC2 | 16% | nt | -2% | nt | nt | nt
COc1cc2c(cc1NC(=O)CCC(=O)O)oc1ccccc12 | 1% | 3% | -1% | 2% | i | 7%
CN(C)CCCN(C(=O)c1ccc(Cl)s1)c1nc2cc3c(cc2s1)OCO3 | ? | 8% | -95% | ? | 28µM* | ?
CC1CCCCC1NC(=S)Nc1ccc(Cl)cc1Cl (stereo not given) | ? | 1% | 8% | 5% | i | 11µM*
C=CCC[C@@H](Cc1ccc(F)cc1)C(=O)OC[C@H](Cc1c[nH]c2ccccc12)NC(=O)[C@@H](CC=C)CC(=O)N[C@@H](CO)Cc1ccccc1 | ? | -1% | -49% | -12% | ? | ?
OCC1(Cc2ccc(Cl)cc2)CCN(Cc2ccc(Oc3ncccn3)cc2)CC1 | -2% | 3% | -25% | -20% | i | 10µM*
O=C(CCOc1cccc(Br)c1)Nc1ccc(F)c(S(=O)(=O)N2CCOCC2)c1 | -24% | 7% | -33% | -27% | i | 10µM*
CCOC(=O)c1cc(-c2ccc(C)cc2)n(CCC(=O)Nc2ccc(C(C)C)cc2)c1C | ? | 0% | -12% | -17% | ? | 2.5µM*
CCCCCc1c2c(cc(O)c1C(=O)O)OC(=O)c1c(cc(OC)cc1C(=O)CCCC)O2 | 20µM* | -2% | -69% | ? | nt | ?
CCOC(=O)[C@H]1[C@H]2COc3ccc(Br)cc3[C@@H]2N2C(=O)c3cc(Br)ccc3NC(=O)[C@@]12C | -12% | -2% | -20% | -10% | i | 2.8µM*
CCc1cc[n+](C2=C([O-])c3ccccc3C(=O)/C2=N\S(=O)(=O)c2cccs2)cc1 | 2.8µM* | -4% | 3.5µM* | ? | ? | ?
CC1=C(C(=O)OC(C)C)C(c2cccs2)NC(=O)N1 (stereo not given) | -2% | -2% | -2% | 1% | i | -2%
Cc1cc(C)cc(Oc2nc(-c3ccccc3)cc(C)c2S(C)(=O)=O)c1 | 2% | 3% | -22% | 8% | ? | 4.5µM*
Cc1cccc(NC(=O)c2ccc([N+](=O)[O-])o2)n1 | ? | 3% | 25µM* | -21% | ? | 97%
SMILES | TGFb inhibitor | GLP-1R agonist | HepG2 viability | ATXN2 expr inh | S2 tox | GLP1R inv ag
Cn1nnnc1SCCCNCc1cccc(OCc2ccccc2Cl)c1 | 10µM* | nt | -81% | ? | ? | ?
Cc1cccnc1NC(=O)c1ccc([N+](=O)[O-])o1 | ? | 0% | -2% | 6% | ? | 50%
Cc1ccc(S(=O)(=O)Nc2ccc(-c3ccc(N4CCCCCC4)nn3)cc2)cc1C | 30% | nt | -27% | 16% | i | 6%
Cc1nc2ccccc2n1/N=C/c1ccc([N+](=O)[O-])o1 | 11µM* | 0% | -106% | ? | i | 4%
COc1cccc2cc(-c3nc(-c4ccccc4)c(C)s3)c(=O)oc12 | 3% | nt | -2% | nt | nt | nt
Nc1ccc(N2CCCCC2)cc1N1CCCCC1 | 10µM* | -11% | -29% | -4% | i | -3%
CC(C)(C)C1CCC(CN2C(Nc3ccccc3)=NC[C@@H]2Cc2ccccc2)CC1 (stereo not given in full) | ? | -5% | 13µM* | ? | nt | ?
CC1(C)[C@H]2CC[C@]3(C)[C@@H](C(=O)C=C4[C@@H]5C[C@@](C)(C(=O)O)CC[C@]5(C)CC[C@]43C)[C@@]2(C)CC[C@@H]1O | nt | nt | nt | 0% | nt | nt
COc1cc(=O)n2c(c1C(=O)NC(C)c1ccco1)CCN(C(=O)c1ccccc1SC)CC2 (stereo not given) | nt | nt | nt | nt | i | nt
COc1cccc(C(=O)NCC(c2cccs2)N2CCc3ccccc32)c1 (stereo not given) | ? | 5% | -20% | -15% | i | ?
Cc1ccc2c(C)c(C(=O)N(Cc3ccc(Cl)cc3)C3CCS(=O)(=O)C3)oc2c1 (stereo not given) | 11µM* | nt | 6% | -30% | ? | ?
CC(C)(C)OC(=O)COc1cc(OCC(=O)OC(C)(C)C)c2c(=O)cc(-c3ccccc3)oc2c1 | ? | -12% | -88% | 20µM* | 20µM* | ?
C=C(C)CNC(=S)N/N=C(\C)c1ccc(OC)cc1 | ? | -1% | -18% | -1% | i | 5.6µM*
CCOC(=O)COc1ccc(Br)cc1/C=C/c1[nH]c(=O)[nH]c(=O)c1[N+](=O)[O-] | ? | -6% | -72% | ? | i | 10µM*
Clc1nc(NCc2cccs2)c2[nH]cnc2n1 | 17% | nt | 1% | nt | nt | nt
C=CCOc1ccccc1CN1CCC(C(=O)Nc2cccc(-c3ccn[nH]3)c2)CC1 | -9% | -7% | -9% | ? | i | 7.9µM*
